Test results taken from PubChem BioAssay (NCI).
About 83,000 compounds went through this panel and 20% of them were active in at least one assay; those are over-represented in the sample as a whole.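 96-well plates, one dose, 48 hours. Percent growth reported; active if below 10.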 Activity calls are given as the source filed them.

Tested on: SK-MEL-28 melanoma
Assay: NCI-60 one-dose screen, 48 h (100 = growth as untreated, 0 = no growth, -100 = all killed)
Details: 10 µM unless noted
Protocol: Growth inhibition of the SK-MEL-28 human tumor cell line is measured as a screen for anti-cancer activity. Cells are grown in 96 well plates and exposed to the test compound for 48 hours. Compounds are tested at a single concentration, which is 10^-5 M for most compounds. The reported endpoint is percent growth (GI% or GIPRCNT), where numbers from 0 - 100% represent growth inhibition, and numbers from -100% - 0 represent cell death. For example, a value of 40 represents 60% growth inhibition. A value of 0 means no net growth occurred over the course of the experiment. A value of -40 indicates 40% of cells at the beginning of the experiment died by the end of the experiment. A value of -100 means all cells are dead at the end of the experiment.
NCI-60 Human Tumor Cell Lines Screen was performed using the standard one-dose NCI protocol, which is described in more detail at https://dtp.cancer.gov/discovery_development/nci-60/default.htm.
Compounds with GIPRCNT values below 10 were considered active. Activity score was based on GIPRCNT using the following formula: […]
Score is 0 for GIPRCNT values of 100 or above, 50 for GIPRCNT values of 0, and 100 for GIPRCNT values of -100.

| SMILES | growth |
| --- | --- |
| COc1cc2nccc(Oc3ccc(NC(=O)Nc4cc(C)on4)c(Cl)c3)c2cc1OC | 23.2% (inactive) |
| C[C@@H](NC(=O)c1ncnc(N)c1Cl)c1ncc(C(=O)Nc2cc(C(F)(F)F)c(Cl)cn2)s1 | 9.63% (active) |
| Cn1ncc(Cl)c1-c1cc(C(=O)N[C@H](CN)Cc2ccc(F)c(F)c2)oc1Cl | -77.1% (active) |
| N#CC(C#N)=NO | 110% (inactive) |
| CN1[C@@H]2CC[C@H]1/C(=C\c1ccccc1)C1=C2[C@@H](c2ccccc2)C(C#N)=C(N)O1 | 104% (inactive) |
| CNc1ncc2cc(-c3cc(NC(=O)NCCC(C)(C)C)c(F)cc3C)c(C)nc2n1 | -6.47% (active) |
| Cn1cc(-c2ccc(F)c(C(F)(F)F)c2)nc1C1CCN(c2ncnc3[nH]ncc23)CC1 | 86.2% (inactive) |
| COc1ccc2c(CCc3ccc(Cl)cc3)c3[n+](cc2c1OC)CCc1cc2c(cc1-3)OCO2 | 27.6% (inactive) |
| COc1cc(C(=O)NNC(=O)c2ccc(NC(=O)CCl)cc2)cc(OC)c1OC | 86.9% (inactive) |
| Cc1cc2c(-c3nc4ccccn4c3Nc3cccc4ccccc34)c(O)c(O)cc2c(O)c1-c1c(C)cc2c(-c3nc4ccccn4c3Nc3cccc4ccccc34)c(O)c(O)cc2c1O | 34.5% (inactive) |
| O=C(COc1cccc(/C=C2\Cc3ccc(Cl)cc3C2=O)c1)Nc1nccs1 | 124% (inactive) |
| Nc1ccc(S(=O)(=O)O)c2cc(S(=O)(=O)O)cc(O)c12 | 97.1% (inactive) |
| O=c1[nH]c([C@@H]2CCCN2)nc2c1oc1ccc(Cl)cc12 | 78.8% (inactive) |
| CCCCCC(=O)OCc1ccc(Cl)c(Cl)c1 | 111% (inactive) |
| ClCc1ccc(-c2ccc(Cn3cnc4c(Cl)nc(Cl)nc43)cc2)cc1 | -29.4% (active) |
| C=CCN(/C=C1/C(=O)O[C@H](COC)[C@@]2(C)C1=C(O)C(=O)C1=C2[C@H](OC(C)=O)C[C@]2(C)C(=O)CC[C@@H]12)CC=C | 24.4% (inactive) |
| NC(=O)Nc1cc(-c2cccc(F)c2)sc1C(=O)N[C@H]1CCCNC1 | 14.2% (inactive) |
| CN(C)C[C@@H]1CCn2cc(c3ccccc32)C2=C(C(=O)NC2=O)c2cn(c3ccccc23)CCO1 | -92.6% (active) |
| CCc1nc2cc(/C=C/C(=O)NO)ccc2c(=O)n1CCc1ccc(OC)cc1 | 30% (inactive) |
| CC(C)Nc1cc(-c2c[nH]c(C(=O)N[C@H](CO)c3cccc(Cl)c3)c2)c(Cl)cn1 | 5.19% (active) |

| SMILES | growth |
| --- | --- |
| C=CCn1c(=O)c2cnc(Nc3ccc(N4CCN(C)CC4)cc3)nc2n1-c1cccc(C(C)(C)O)n1 | 64.4% (inactive) |
| CCN1/C(=C/C=C/c2n(-c3ccccc3)c3ccc(-c4nc5ccccc5s4)cc3[n+]2CC)N(c2ccccc2)c2ccc(-c3nc4ccccc4s3)cc21 | -8.49% (active) |
| C[C@@H]1COCCN1c1cc(C2([S@](C)(=N)=O)CC2)nc(-c2ccnc3[nH]ccc23)n1 | 70.7% (inactive) |
| CCCCCCC1(/C=N/NC(N)=O)NC(=O)NC1=O (stereo not given) | 106% (inactive) |
| CCN(CCCOc1ccc2c(Nc3cc(CC(=O)Nc4cccc(F)c4)[nH]n3)ncnc2c1)CCOP(=O)(O)O | 55.3% (inactive) |
| CCC1(/C=N/NC(N)=S)NC(=O)NC1=O (stereo not given) | 111% (inactive) |
| O=c1sn(-c2cccc3ccccc23)c(=O)n1Cc1ccccc1 | 114% (inactive) |
| CC(C)(C)c1cnc(CSc2cnc(NC(=O)C3CCNCC3)s2)o1 | -12.8% (active) |
| O=C(COc1ccc(/C=C2\Cc3ccc(Cl)cc3C2=O)cc1)Nc1nccs1 | 122% (inactive) |
| CCN(CC)CCN1C(=O)c2cccc3c(-c4ccc5c(c4)ncn5C4CCCCC4)ccc(c23)C1=O | -38.2% (active) |
| C/C(=C(/c1ccc(Cl)cc1)c1ccc(OCCN2CCCC2)cc1)c1ccccc1 | 62% (inactive) |
| O=C(NCCO)Nc1ccc(-c2nc(N3CCOCC3)c3cccn3n2)cc1 | -7.13% (active) |
| CC1=CC2c3oc(-c4ccccc4)c(C(=O)c4ccccc4)c3CNC2C=C1 (stereo not given) | 111% (inactive) |
| COc1cc2ncnc(Nc3ccc(O)cc3)c2cc1OC | 97% (inactive) |
| Cc1nn(-c2nc3ccccc3[nH]2)c2c1C(c1ccc(OCc3ccc(F)cc3)cc1)CC(=O)N2 (stereo not given) | 63% (inactive) |
| CC(C)(C)CC(C)(C)Nc1c(-c2c(O)c3ccccc3oc2=O)nc2c(Cl)cc(C(F)(F)F)cn12 | 113% (inactive) |
| COc1cccc(Nc2ncnn3ccc(CN4CC[C@@H](N)[C@H](O)C4)c23)c1 | 89.7% (inactive) |
| CC1(O)CC(c2nc(-c3ccc4ccc(-c5ccccc5)nc4c3)c3c(N)nccn23)C1 (stereo not given) | 40.7% (inactive) |
| Cc1c(NC(=O)OC[C@@H]2COCCN2)cn2ncnc(Nc3ccc4c(cnn4Cc4cccc(F)c4)c3)c12 | -10.1% (active) |
| Cc1cc(-c2cc(OC(=O)c3ccccc3)ccc2Cl)cc2nnc(Nc3ccc(OCCN4CCCC4)cc3)nc12 | 89.2% (inactive) |
